A selection: hits, their analogues and other compounds. The true share with any hit is near 2.9%.
ABCB6 inh 2: blocks the human ABCB6 transporter; 0.19% of 360,000 active; Q9NP58; K562-ABCB6 porphyrin accumulation, flow cytometry, 1 h; stronger effect = lower value; fluorescence ratio to DMSO, % at 10 µM;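 active = fluorescence ratio to DMSO below 75%, the collection mean minus 3 SD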;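 also: signal is porphyrin accumulated inside mitochondria; 100% equals median channel fluorescence of DMSO control wells; lower ratio means ABCB6 inhibition with less porphyrin fluorescence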
MEKK3 PB1 HTS: MEKK3-MEK5 PB1 interaction, increase or decrease. bead-based flow cytometry, Alexa488-MEK5 binding to MEKK3; actives lie on both sides; 0 = blocked by unlabeled MEK5, 100 = vehicle. AID 1529. 1.4% of 290,000 active. binding response (% of control), % at 10 µM;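 active = binding response more than 3 SD above or below the average of its plate-row segment, actives on both sides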;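 also: Alexa488 bead fluorescence after subtracting the streptavidin-only scavenger bead signal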
Target sequence (Q99759 whole entry, looked up): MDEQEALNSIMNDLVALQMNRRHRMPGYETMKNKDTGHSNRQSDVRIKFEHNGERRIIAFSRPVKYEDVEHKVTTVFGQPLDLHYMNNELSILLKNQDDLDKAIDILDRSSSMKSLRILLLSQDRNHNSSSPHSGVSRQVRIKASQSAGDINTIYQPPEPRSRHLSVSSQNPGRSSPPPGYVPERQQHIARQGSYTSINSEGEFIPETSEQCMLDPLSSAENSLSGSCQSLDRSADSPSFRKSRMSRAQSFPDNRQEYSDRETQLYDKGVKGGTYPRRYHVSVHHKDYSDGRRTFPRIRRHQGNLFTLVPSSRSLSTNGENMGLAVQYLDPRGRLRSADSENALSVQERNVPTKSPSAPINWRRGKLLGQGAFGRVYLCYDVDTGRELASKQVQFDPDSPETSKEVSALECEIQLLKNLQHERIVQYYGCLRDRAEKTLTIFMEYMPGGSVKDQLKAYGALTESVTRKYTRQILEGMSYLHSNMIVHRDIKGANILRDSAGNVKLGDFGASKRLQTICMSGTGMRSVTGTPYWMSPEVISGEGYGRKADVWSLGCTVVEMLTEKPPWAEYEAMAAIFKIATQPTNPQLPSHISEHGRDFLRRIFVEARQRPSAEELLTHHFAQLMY
MEKK2wt PB1 HTS: raises or lowers MEK5 binding to wildtype human MEKK2 PB1 domain. AID 1531. bead flow cytometry, Alexa488-MEK5 binding to MEKK2 WT; actives lie on both sides. 1.1% of 290,000 active. binding response (% of control), % at 10 µM; in the data active = binding response below about 67% or above about 130%
CRFBP-R2 agonist: agonists of human CRF-binding protein/CRF-R2 receptor complex | activation, % at 13.2 µM | 0.46% of 350,000 active | AID 588473 | HEK293 CRF-R2/CRF-BP, calcium dye fluorescence (FLIPR); percent of saturating CRF peptide response;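 active = activation of at least 50%, plus an integration ratio under a set limit after plate pattern correction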;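 also: plate controls were neutral control wells without compound for no effect and CRF at EC100 for full effect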
MEKK2mut PB1 HTS: signal of MEK5 binding to mutant human MEKK2 PB1 domain. bead flow cytometry, Alexa488-MEK5 binding to MEKK2 mutant. percent response, % at 10 µM. 0.35% of 290,000 active. AID 1530; in the data active = percent response above about 24%, passing the limit was not always enough
CRFBP-R2 block: CRF-BP/CRF-R2 complex antagonism | inhibition, % at 11.8 µM | 0.59% of 350,000 active | HEK293 CRF-R2/CRF-BP, CRF-induced calcium fluorescence;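 active = inhibition of the ligand-induced calcium signal above about 50% at the single tested concentration, limit read from the data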
MEKK2wt confirm: raises or lowers MEK5 binding to wildtype human MEKK2, retest | shares compounds with MEKK3 PB1 HTS | bead flow cytometry, Alexa488-MEK5 binding to MEKK2 WT; actives lie on both sides | binding response (% of control), % at 10 µM | 2.4% of 5,900 active | AID 1892; in the data active = binding response below about 16% or above about 210%; inactive = in between
MEKK2mut-MEK5: signal of MEK5 binding to mutant human MEKK2, retest. shares compounds with MEKK3 PB1 HTS. bead flow cytometry, Alexa488-MEK5 binding to MEKK2 mutant. percent response, % at 10 µM. 2% of 5,900 active. AID 1893; in the data active = percent response mostly above about 71%, no sharp cut-off; inactive = mostly below about 38%;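 also: higher means compound restores mutant binding toward wildtype level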
MEKK3-MEK5 inh: confirmation of inhibitors of MEK5 binding to human MEKK3; bead flow cytometry, Alexa488-MEK5 binding to MEKK3; stronger effect = lower value; binding response (% of control), % at 10 µM; 1.8% of 5,900 active; AID 1894; shares compounds with MEKK3 PB1 HTS;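 active = binding response below 72% of control, or above a set upper limit, though filed actives all read lower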;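 also: 100% = DMSO only wells and 0% = binding blocked by excess unlabeled MEK5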
* = called active by the depositor; i = inactive; nt = no result shown; [ ] = remark or other dose.

SMILES | ABCB6 inh 2 | MEKK3 PB1 HTS | MEKK2wt PB1 HTS | CRFBP-R2 agonist | MEKK2mut PB1 HTS | CRFBP-R2 block | MEKK2wt confirm | MEKK2mut-MEK5 | MEKK3-MEK5 inh
COc1ccc([N+](=O)[O-])cc1/C=N/NC(=O)CNC(=O)C(c1ccccc1)c1ccccc1 | 99 | 165* | 109 | 0 | 1 | -6 | 99 | 0 | 99
CCOc1ccccc1C(=O)NCC(=O)N1CCC(C)CC1 | 100 | nt | nt | -1 | nt | 5 | nt | nt | nt
O=C(CN1CCCN(S(=O)(=O)c2ccc(Br)cc2)CC1)Nc1ccc2c(c1)OCO2 | nt | 1.0*[inhibitor] | 0.0*[inhibitor] | nt | -9 | nt | 105 | -2 | 97
Cc1ccc(C(=O)NCCCNC(=O)c2ccccc2C)cn1 | 98 | 97 | 96 | 0 | 5 | -4 | nt | nt | nt
O=C(N/N=C/c1ccc2ncccc2c1)c1cc(-c2cccs2)nc2ccccc12 | 96 | 35*[inhibitor] | 30*[inhibitor] | -1 | -12 | -7 | 100 | 2 | 105
c1ccc(CN2CCN(CCCNc3ccc4nnc(-c5ccccc5)n4n3)CC2)cc1 | 100 | 114 | 132 | 1 | 24* | 0 | 161 | 38 | 111
CCCCCN(C(=O)CCC(=O)OCC(=O)NCc1cccc(OC)c1)c1c(N)n(CCCC)c(=O)[nH]c1=O | 96 | 102 | 106 | 0 | 5 | 8 | nt | nt | nt
CN(C)CCCNC(=O)c1ccc(-c2nc(-c3ccc(Cl)cc3)cs2)cc1 | 90 | 107 | 252* | -1 | 40 | 38 | 199 | 47 | 108
COc1ccc(-c2cc(-n3c(C(F)(F)F)nc4ccccc43)n(CCC#N)n2)cc1 | 99 | 82*[inhibitor] | 86 | 0 | -7 | -3 | 98 | -10 | 100
Cc1cc(C)nc(NC(=O)c2ccc([N+](=O)[O-])o2)n1 | 90 | 128* | 104 | 0 | 2 | 14 | 97 | -10 | 99
CC(=O)N1CCN(c2ccccc2NC(=O)c2ccco2)CC1 | 94 | 100 | 103 | -1 | 7 | 4 | nt | nt | nt
C=CCn1c(SCC(=O)c2c(N)n(C)c(=O)n(C)c2=O)nnc1-c1ccccc1F | 97 | 107 | 85 | 0 | 108* | 22 | 101 | 2 | 103
N/C(Cc1ccc([N+](=O)[O-])cc1)=N\OC(=O)c1ccc(Br)cc1 | 90 | 132* | 109 | -2 | 1 | 62* | 106 | 5 | 105
CCC(CC)C(=O)Nc1nnc(SCC(=O)NC2CC2)s1 | 99 | 95 | 90 | -1 | -12 | 1 | nt | nt | nt
CC(NC(=O)C1CCN(S(=O)(=O)c2ccc3c(c2)NC(=O)CO3)CC1)c1ccccc1 (stereo not given) | 100 | 100 | 96 | 0 | 4 | 3 | nt | nt | nt
CCOc1ccc(N(CC(=O)N/N=C(\C)c2cccc(NC(C)=O)c2)S(=O)(=O)c2ccccc2)cc1 | 99 | 106 | 104 | 1 | 5 | 26 | nt | nt | nt
CC(C)(Cc1cc(CC(C)(C)C(=O)O)cc(C(C)(C)C)c1)C(=O)O | 93 | 101 | 103 | -1 | 1 | 2 | nt | nt | nt
CCOc1ccccc1N1CCN(C(=O)c2cccc(S(=O)(=O)N3CCOCC3)c2)CC1 | 98 | nt | nt | -4 | nt | 7 | nt | nt | nt
COc1ccc(/C=C/C(=O)c2ccc3c(c2)OCCO3)cc1[N+](=O)[O-] | 98 | 132* | 120 | 5 | 6 | -17 | 97 | -3 | 97
COCCN1C(=S)N[C@@H](c2cccc(F)c2)C(C(=O)OC)=C1C | nt | 104 | 147* | nt | 37* | nt | 144 | 47 | 104
CC(C)(C)N(Cc1ccccc1)C(=O)COC(=O)C1CC(=O)N(Cc2ccccc2)C1 (stereo not given) | 96 | nt | nt | 1 | nt | 7 | nt | nt | nt
CCOc1ccccc1NC(=O)c1ccc(C(=O)Nc2ccccc2OCC)nc1 | 98 | 104 | 103 | 0 | 5 | 5 | nt | nt | nt
CCOCCCNC(=S)NCCCNc1nc2cc3c(cc2cc1C#N)OCO3 | 104 | 1.0*[inhibitor] | -4.0*[inhibitor] | 0 | -18 | -9 | 97 | -2 | 99
COCC(=O)Nc1ncc(S(=O)(=O)c2ccc([N+](=O)[O-])cc2)s1 | 96 | 108 | 107 | -1 | -1 | 10 | nt | nt | nt
COc1cc(C(C)=O)ccc1COc1ccc(C(=O)OCC(N)=O)cc1OC | 97 | 72*[inhibitor] | 98 | -1 | -1 | 11 | 110 | 12 | 107
SMILES | ABCB6 inh 2 | MEKK3 PB1 HTS | MEKK2wt PB1 HTS | CRFBP-R2 agonist | MEKK2mut PB1 HTS | CRFBP-R2 block | MEKK2wt confirm | MEKK2mut-MEK5 | MEKK3-MEK5 inh
COc1ccc(-c2nsc3c(SCc4ccccc4)ncnc23)cc1 | 84 | 144* | 107 | 8 | 0 | -17 | 97 | 1 | 101
Cc1cc(C)n(C(=O)CCNC(=O)c2ccccc2Br)n1 | 101 | 100 | 102 | 0 | 2 | 18 | nt | nt | nt
CC1CN(S(=O)(=O)c2cc(C(=O)NCCCN3CCCC3=O)ccc2Cl)CC(C)O1 (stereo not given) | 96 | nt | nt | 1 | nt | -5 | nt | nt | nt
CCOC(=O)[C@H]1[C@H]2COc3ccc(Cl)cc3[C@@H]2N2C(=O)CNC(=O)[C@@]12C | 96 | nt | nt | 0 | nt | 4 | nt | nt | nt
CCC(=O)Nc1ccc(OC)cc1OC | 100 | 103 | 103 | -1 | 5 | 7 | nt | nt | nt
COc1ccc(C2c3c(ncn(CCN4CCOCC4)c3=N)Oc3ccc4ccccc4c32)cc1OC (stereo not given) | 102 | 109 | 163* | -1 | 21 | -24 | 153 | 28 | 107
O=P(Cc1ccccc1)(c1ccccc1)c1ccccc1 | 101 | 96 | 115 | -1 | 3 | 9 | nt | nt | nt
CCCCCc1cc(=O)oc2c(C(CCN3CCCC3)c3cc(OC)c(OC)c(OC)c3)c(OC)cc(OC)c12 (stereo not given) | 102 | 108 | 157* | -3 | 24* | -4 | 143 | 21 | 109
Cc1cc(C)c2oc(=O)cc(CN3CCC(C)CC3)c2c1 | 136 | 99 | 105 | -2 | 2 | 0 | nt | nt | nt
CCNc1nc(N2CCCCC2)nc(-n2nnc(C(=O)OCC)c2C)n1 | 100 | 60*[inhibitor] | 61*[inhibitor] | -2 | -12 | 15 | 67 | 0 | 101
CCOCCOC(=O)C1=C(C)N(C)C(=O)NC1c1ccccc1Cl (stereo not given) | 101 | 1.0*[inhibitor] | 0.0*[inhibitor] | -2 | -19 | 0 | 104 | 2 | 102
O=C(O)/C=C/c1coc2ccc(F)cc2c1=O | 104 | 72*[inhibitor] | 99 | -2 | 0 | -1 | 106 | 12 | 106

High-throughput results (PubChem BioAssay)
